Screening data deposited in PubChem by several laboratories.
tim10-1 inh: inhibits growth of tim10-1 mutant yeast | S. cerevisiae tim10-1 ts strain growth, BacTiter-Glo, 24 h | inhibition, % at 20 µM | hit rate 2.2% among 330,000;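 active = inhibition of at least 40%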;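 note: mutant grown at 25 °C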
tim23-1 inh: inhibits growth of tim23-1 mutant yeast. S. cerevisiae tim23-1 growth, BacTiter-Glo luminescence, 24 h. AID 463212. inhibition, % at 20 µM. hit rate 1.3% among 330,000;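 active = growth inhibition of the mutant yeast at or above 50%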;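 note: temperature-sensitive mutant grown at 25 °C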
SKKanGAS inh: SKKanGAS growth inhibition; S. pyogenes SKKanGAS, kanamycin growth, BacTiter-Glo, 6 h; inhibition, % at 7.5 µM; hit rate 1.3% among 300,000; AID 1662;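 active = mean replicate score, as percent of positive control median, at least 50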;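 note: strain carries kanamycin resistance gene driven by streptokinase promoter and grows in 40 µg/ml kanamycin; loss of luminescence reflects streptokinase promoter inhibition or plain growth inhibition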
TIM10 inh: TIM10 yeast growth inhibition | S. cerevisiae TIM10 strain growth, BacTiter-Glo luminescence, 24 h | inhibition, % at 10 µM | hit rate 1.4% among 330,000;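 active = inhibition of 40% or more at the single tested concentration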;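 note: wild-type TIM10 isogenic control strain grown at permissive 25 °C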
NALP1 inh: NALP1 inhibition | S. cerevisiae NALP1/ASC/caspase-1 growth, X-gal OD620, 72 h | inhibition, % at 10 µM | hit rate 0.61% among 280,000; in the data active = inhibition mostly above about 24%, no sharp cut-off; inactive = mostly below about 32%
NLRP3 yeast inh: blocks the NALP3 inflammasome reconstituted in yeast | hit rate 0.39% among 330,000 | inhibition, % at 10 µM | Yeast reconstituted NLRP3/ASC/caspase-1, beta-gal luminescence, 24 h;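 active = inhibition of 50% or more; inactive = inhibition below 50%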
tim10-1 conf: confirmation of tim10-1 mutant yeast growth inhibitors; S. cerevisiae tim10-1 ts strain growth, BacTiter-Glo, 24 h; inhibition, % at 20 µM; hit rate 56% among 7,400; shares compounds with tim10-1 inh;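 active = inhibition of yeast growth at or above a set limit in either of two repeat tests at 20 µM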;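 note: tim10-1 mutant grown at permissive 25 °C to find synthetic lethal compounds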
TIM10 conf: confirmation of TIM10 yeast growth inhibitors; inhibition, % at 10 µM; AID 463215; S. cerevisiae tim10 strain growth, BacTiter-Glo luminescence, 24 h; hit rate 63% among 4,600; shares compounds with TIM10 inh;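 active = inhibition of yeast growth at or above a set limit in either of two replicates at 10 µM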; note: this counterscreen used the strain with wild-type TIM10
Of the large screens only hits and unclear results are named; the others gave an inactive call (follow-up assays come after a bar, where shown). A selection: hits, their analogues and other compounds. The true share with any hit is near 4.9%.

C/C(=N\NC(=S)NCC(C)(C)C)c1cc(F)cc(F)c1O	tim10-1 inh 41.8, SKKanGAS inh 90.2, TIM10 inh 44.0 | tim10-1 conf 41.0 | TIM10 conf 60.0
O=C(c1ccccc1)c1c[nH]cc1-c1ccccc1	none
Oc1ccc(Br)cc1-c1cc(-c2ccccc2)n[nH]1	tim10-1 inh 47.3, SKKanGAS inh 80.3, TIM10 inh 58.3 | tim10-1 conf inactive | TIM10 conf inactive
O=C1c2ccccc2C(=O)c2[nH]cnc21	none (no result: tim10-1 inh, tim23-1 inh, TIM10 inh, NLRP3 yeast inh)
Cc1ccc(-n2nc3cc(C)c(N)cc3n2)cc1	tim10-1 inh 41 | tim10-1 conf inactive
O=C(COC(=O)c1ccc([N+](=O)[O-])s1)NC(=O)NCc1ccccc1	tim10-1 inh 69.9, TIM10 inh 70.1 | tim10-1 conf 51.8 | TIM10 conf 70.7
COc1cc2c(cc1NS(=O)(=O)N1CCCC1)oc1ccccc12	tim10-1 inh 42.7, TIM10 inh 46.9 | tim10-1 conf inactive | TIM10 conf 43.0
O=C(NCc1ccc2c(c1)OCO2)c1ccccc1	none
O=C(COC(=O)c1ccc(-c2ccc([N+](=O)[O-])cc2)o1)NC(=O)NC1CCCCC1	tim10-1 inh 41.6 | tim10-1 conf inactive
Clc1cccc(CN2CCc3c([nH]c4ccccc34)C2)c1Cl	tim10-1 inh 71.7, TIM10 inh 59.9 | tim10-1 conf 66.0 | TIM10 conf 65.8
Cc1ccc(S(=O)(=O)c2c(C)nn(C(C)(C)C)c2OC(=O)C(C)(C)C)cc1	none
Cn1c(Cc2cccc3ccccc23)nnc1SCc1ccc([N+](=O)[O-])cc1	none
COc1ccccc1NC(=O)COC(=O)c1ccc([N+](=O)[O-])s1	tim10-1 inh 70.0, TIM10 inh 81.8 | tim10-1 conf 67.6 | TIM10 conf 88.7
O=C1OCC(CO)(CO)N=C1NNc1ccc(Cl)c(Cl)c1	tim10-1 inh 48.7, TIM10 inh 42.4 | tim10-1 conf inactive | TIM10 conf 41.0
CC(C)c1nnc(NC(=O)c2nc(S(=O)(=O)Cc3ccccc3)ncc2Cl)s1	none
COc1ccc(O)c(/C=N/Nc2nc(C)cc(-c3ccccc3)n2)c1	tim10-1 inh 43.3, TIM10 inh 41.9 (no result: NALP1 inh) | tim10-1 conf 39.9 | TIM10 conf 46.8
C=CCc1c(C)nc(SC)nc1Nc1ccc(C(=O)O)cc1	none (no result: NALP1 inh)
O=C(CN1C(=O)NC(c2ccccc2)(c2ccccc2)C1=O)NC1CCCCC1	none (no result: SKKanGAS inh, NALP1 inh)
O=C1C2C(c3ccccc3)=NN(c3ccccc3)C2C(=O)N1c1ccccc1 (stereo not given)	tim10-1 inh 59.5, SKKanGAS inh 107.5, TIM10 inh 59.2 | tim10-1 conf 49.0 | TIM10 conf inactive
CC(C)(C)c1ccc(C(=O)N2CCCC2c2cccs2)cc1 (stereo not given)	none
CCCCCCCCCOC(=O)C(CC(=O)O)N1CCOCC1 (stereo not given)	tim10-1 inh 42.5, TIM10 inh 50.5, NALP1 inh 44.9 | tim10-1 conf 37.3 | TIM10 conf 44.0
O=C(NNC(=S)NC1CC2C=CC1C2)c1cccnc1 (stereo not given)	none
O=C1C(Cl)=C(Nc2ccc(O)cc2)C(=O)c2ccccc21	tim10-1 inh 49, TIM10 inh 45 | tim10-1 conf 45 | TIM10 conf 51
Cc1ccc(S(=O)(=O)c2ncccc2N)cc1	none
CCOC(=O)C(=Cc1ccc(-n2ccnc2)cc1)C(=O)OCC	tim10-1 inh 72.9, TIM10 inh 63.9 | tim10-1 conf 73.8 | TIM10 conf 69.3
CC(C)CCC[C@@H](C)[C@H]1CC[C@H]2[C@@H]3C(=O)C=C4C[C@@H](O)CC[C@]4(C)[C@H]3CC[C@]12C	none (no result: NALP1 inh)
Cc1c(CCO)c(=O)[nH]n1S(=O)(=O)c1ccc([N+](=O)[O-])cc1	none
CCCOc1ccccc1NC(=O)/C=C/C(N)=O	tim10-1 inh 62, NALP1 inh 59 | tim10-1 conf 56
CCCC(=O)NC(c1ccc(N(C)C)cc1)c1ccc2cccnc2c1O (stereo not given)	none
O=C(/C=C/c1ccc(-c2ccccc2[N+](=O)[O-])o1)c1ccco1	tim10-1 inh 55.3, TIM10 inh 47.7 | tim10-1 conf 44.5 | TIM10 conf 46.1
CCC(c1nnnn1CCc1ccccc1)N1CCN(c2ccc(OC)cc2)CC1 (stereo not given)	tim10-1 inh 41.0, TIM10 inh 43.4 | tim10-1 conf inactive | TIM10 conf inactive
O=C(COC(=O)c1ccc([N+](=O)[O-])s1)NCc1ccc(F)cc1	tim10-1 inh 45.1, TIM10 inh 64.4 | tim10-1 conf inactive | TIM10 conf inactive
O=C1OC(c2ccccc2)=N/C1=C/c1cccc(OC(=O)c2cccs2)c1	tim10-1 inh 48.3, TIM10 inh 51.4 (no result: NALP1 inh) | tim10-1 conf inactive | TIM10 conf inactive
COc1cccc(/C=N/Nc2ncnc3scc(-c4ccccc4)c23)c1OC	tim10-1 inh 46.1, TIM10 inh 40.2 | tim10-1 conf 42.9 | TIM10 conf 31.3
COc1ccc(/C(N)=N/OC(=O)c2ccc3c(c2)OCO3)cc1	tim10-1 inh 63.7, TIM10 inh 65.8 | tim10-1 conf 49.8 | TIM10 conf inactive
COc1cc2c(cc1NC(=O)c1ccncc1)oc1ccccc12	tim10-1 inh 45.9, TIM10 inh 42.2 | tim10-1 conf inactive | TIM10 conf 47.0
CCC(=O)NC(Nc1sc2c(c1C(=O)OC)CCC2)C(Cl)(Cl)Cl (stereo not given)	none
O=C(NN=C1CCCC1)c1ccc(O)cc1	none
CC(C)c1ccc(/C=c2\sc3nc(-c4ccncc4)nn3c2=O)cc1	tim10-1 inh 49.3, TIM10 inh 43.7 | tim10-1 conf 30.1 | TIM10 conf inactive
O=C(/C=C/c1cccc([N+](=O)[O-])c1)c1ccc2c(c1)OCCO2	tim10-1 inh 41.2, TIM10 inh 46.9, NALP1 inh 40.3 | tim10-1 conf 49.7 | TIM10 conf 46.6
O=C(Nc1ccccc1C(F)(F)F)C1CCN(C(=O)Cc2ccccc2)CC1	none
COc1ccc(CN(C)C(=O)Cn2cnc3c(OCc4ccccc4)ncnc32)cc1OC	none (no result: SKKanGAS inh, NALP1 inh)
Cc1ccc(C(=O)c2oc3ccc(Cl)cc3c2NC(=O)CN2CCN(C)CC2)cc1	tim10-1 inh 49 | tim10-1 conf inactive
COc1cc(C(=O)NCCc2cc3c(OC)ccc(OC)c3[nH]c2=O)cc(OC)c1OC	none
CN(C)/C=C1/Sc2ccccc2C1=O	none
O=C(/C=C/c1c(F)cccc1Cl)NCCCN1CCOCC1	none
CCCCCO	none (no result: SKKanGAS inh, NALP1 inh)
O=C(CCNC(=O)OCC1c2ccccc2-c2ccccc21)NOCc1ccccc1	none (no result: SKKanGAS inh, NALP1 inh, NLRP3 yeast inh)
